# Screening results from PubChem.
# TRPM1 prom inh – inhibitors of MITF-driven TRPM1 promoter in melanoma cells. SK-MEL-5 TRPM1 promoter luciferase, 24 h. inhibition, % at 12.5 µM. actives 0.83% (n = 330,000). AID 488899;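 active means mean inhibition across replicates of 60% or more, whatever share of single replicates reaches that level; inconclusive means some that reach 60%, reason not given; inactive means mean inhibition across replicates below 60%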
# aSyn 5UTR inh – MLPCN primary screen, SNCA 5' untranslated region | alpha-synuclein 5'UTR reporter, inhibitor activity | inhibition, % (tested at 7.5 µM) | actives 0.82% (n = 300,000); in the data active means inhibition above about 60%; inconclusive means no clear call, values can overlap the other calls;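 further: H4 neuroglioblastoma cells stably carrying SNCA 5'UTR luciferase fusion; 0% = DMSO wells and 100% = positive control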
# LMP1 NFkB inh – Epstein-Barr LMP1 NF-kappaB reporter inhibition. inhibition, % at 12.5 µM. LMP1-induced NF-kappaB luciferase reporter cells, luminescence. AID 504558. actives 0.69% (n = 350,000); in the data active means inhibition above about 41%; inconclusive means no clear call, values can overlap the other calls;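 further: 0% = neutral control wells and 100% = reference inhibitor control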
# Shn3 inh set2 – reduces Shn3 3'UTR luciferase signal in osteoblasts; actives 0.52% (n = 360,000); Clone20 osteoblast Shn3 3'UTR firefly luciferase, 24 h; inhibition, % at 12.5 µM;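 active means mean inhibition of at least 75% with every replicate also reaching 75%; inconclusive means mean inhibition at least 75% but some replicate below; inactive means mean inhibition below 75%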;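 further: 0% = median of neutral control wells and 100% = pilot-screen positive control compound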
# PAX8 inh HTS – inhibitors of PAX8 transcriptional activity in RMG-I cells | RMG-I TPO-luciferase reporter, SteadyGlo, 24 h | inhibition, % at 12.6 µM | actives 1.2% (n = 360,000);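 active means mean replicate inhibition at least 60% with every replicate also reaching 60%; inconclusive means only one of the two criteria is met; inactive means mean below 60% and not all replicates reaching 60%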;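 further: luciferase light reporting Pax8 driven TPO promoter activity; plate controls were median of neutral control wells for no effect and mitoxantrone controls for full effect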
# An asterisk follows results filed as active; ? = inconclusive; . = no result given; ! = a repeat was not active. Compounds with a hit are over-represented: about 2.1% of the library has one in this group of screens.
SMILES,TRPM1 prom inh,aSyn 5UTR inh,LMP1 NFkB inh,Shn3 inh set2,PAX8 inh HTS
C[C@H](CO)N1C[C@H](C)[C@@H](CN(C)C(=O)Cc2ccccc2)OCCCC[C@H](C)Oc2ccc(NC(=O)Nc3ccc(C(F)(F)F)cc3)cc2C1=O,.,.,.,.,87.0*
C[C@@H]1CCCCO[C@@H](CN(C)Cc2ccncc2)[C@@H](C)CN([C@@H](C)CO)C(=O)c2cc(NC(=O)Nc3ccc4c(c3)OCO4)ccc2O1,.,.,.,.,4.9
C[C@H](CO)N1C[C@H](C)[C@H](CN(C)C(=O)CN(C)C)Oc2ncc(C#CCC3CCCC3)cc2C1=O,.,.,.,.,-18.2
N#Cc1ccc(N2CCc3ccccc3C2)c([N+](=O)[O-])c1,10.3,81.1*,7.6,11.1,-11.3
CN(C)Cc1nc2ccccc2c(=O)n1Cc1nc(-c2cccc([N+](=O)[O-])c2)cs1,13.5,2.7,13.6,15.7,8.3
CCN(CC)c1ccc(/C=C2/SC(=O)N(C(C)C)C2=O)o1,8.8,-174.8,-0.4,96.5*,54.0
N#C[C@H]1[C@@H](c2ccc(C#Cc3ccc(F)cc3)cc2)[C@H](CO)N1C(=O)C1CCCC1,.,.,.,.,86.9*
CN1c2ccc(-c3ccc(F)cc3)cc2[C@H]2[C@H](CCN2S(=O)(=O)c2ccc(F)cc2)[C@@H]1CO,.,.,.,.,40.8
COc1ccc(-c2cc(N)n(CCC#N)n2)c(OC)c1,10.2,12.7,-8.3,-0.2,-3.7
Cc1nnc(NC(=O)c2cccc(S(=O)(=O)N3CC(c4ccccc4)CC3=O)c2)s1 (stereo not drawn),-0.1,-12.7,10.4,-0.7,11.0
CN1CCN(C(=O)c2ccccc2NC(=O)Cc2ccccc2)CC1,-3.2,-7.6,0.5,1.2,.
Cc1ccc(NC(=O)c2cc(N3C(=O)C=CC3=O)ccc2N2CCOCC2)cc1,79.5*,12.0,1.1,42.0,50.1
N=c1c2c(n(Cc3ccc(Cl)cc3)c3c1CCC3)CCC2,64.3*,54.4,14.9,79.5,.
C[C@H]1CN([C@@H](C)CO)C(=O)c2cc(NC(=O)Nc3ccc(F)cc3)ccc2O[C@@H]1CN(C)C(=O)Nc1cccc2ccccc12,.,.,.,.,-15.0
O=C(OCCC12CC3CC(CC(C3)C1)C2)c1ccc(NCc2cc(O)ccc2O)cc1,67.0*,.,-25.5,99.1*,55.9
CCOC(=O)c1c(C)[nH]c(C2=NNC(=Nc3ccccc3OC)SC2)c1C,-48.0,-89.6,-26.9,-24.9,74.2*
Cc1sc(C(=O)NCc2cccnc2)c2nc(C)n(CC(=O)NCc3cccnc3)c(=O)c12,-1.9,8.9,3.0,-22.0,.
COc1ccc(S(=O)(=O)Nc2ccc3c(c2)C(=O)N([C@H](C)CO)C[C@@H](C)[C@H](CN(C)S(=O)(=O)c2ccc(Cl)cc2)OCCCC[C@H](C)O3)cc1,.,.,.,.,83.2*
CCN(Cc1ccccc1)S(=O)(=O)c1ccc(C(=O)N(CCCN(C)C)c2nc3c(F)cccc3s2)cc1,16.5,-8.7,0.2,7.2,14.8
CCCCN1CC(COCc2ccccc2)Oc2cccc(Oc3cc(C)c(C)c(C)c3)c2S1(=O)=O (stereo not drawn),12.6,.,8.4,89.6*,-9.1
CCOC(=O)C1=C(CC)Nc2ccccc2N=C1NC(=O)Nc1ccc(Cl)c(Cl)c1,-1.6,6.7,38.9,22.9,62.1*
COC(=O)c1ccc(Nc2cc(C)nc3ccc(C)cc23)cc1,75.8*,53.2,0.8,7.5,24.4
Cc1ccc(-c2ccc(=O)n(CCC(=O)N3CCN(Cc4ccccc4)CC3)n2)cc1,9.4,16.6,10.6,-27.9,14.0
CN1c2ccc(C3=CCCCC3)cc2[C@H]2[C@H](CCN2C(=O)NC2CCCCC2)[C@@H]1CO,.,.,.,.,77.5*
CC1(C(=O)NCc2cccc(C(F)(F)F)c2)CCN1Cc1cc2ccccc2o1 (stereo not drawn),.,.,.,-2.3,11.7
SMILES,TRPM1 prom inh,aSyn 5UTR inh,LMP1 NFkB inh,Shn3 inh set2,PAX8 inh HTS
CCCc1nc(N)c(C#N)c(-c2cccnc2)c1CC,-5.1,21.9,-3.2,11.7,14.0
O=C(O)c1ccc(N/N=C/c2ccc3nccnc3c2)cc1,99.4*,94.0*,81.8*,79.9,119.5*
Cc1noc(C)c1S(=O)(=O)Nc1ccc2c(c1)C(=O)N([C@@H](C)CO)C[C@@H](C)[C@@H](CN(C)Cc1ccc(C(F)(F)F)cc1)OCCCC[C@H](C)O2,.,.,.,.,67.6*
Cc1ccc(S(=O)(=O)Nc2ccc3c(c2)C(=O)N([C@@H](C)CO)C[C@@H](C)[C@H](CN(C)Cc2ccc(C(F)(F)F)cc2)OCCCC[C@@H](C)O3)cc1,.,.,.,.,107.6*
CCCCOc1ccc2c(c1)/C(=C(\C(Cl)=C(Cl)Cl)[N+](=O)[O-])N2,13.2,21.0,44.4*,3.5,-20.8
CC(=O)[C@@H]1[C@@H](C)N(Cc2ccccc2)C(=O)N[C@H]1c1cccc(C(F)(F)F)c1,3.6,18.6,2.2,3.0,9.1
N=c1c2c(n(Cc3ccccc3)c3c1CCC3)CCC2,49.6,27.1,13.6,69.1,.
COc1ccc(N(CCC(=O)O)S(=O)(=O)c2ccc(C)c(C)c2)cc1,-10.4,-11.5,-10.9,10.8,5.6
O=C(Nc1ccc([N+](=O)[O-])cc1)c1ccc(Cn2cc([N+](=O)[O-])cn2)cc1,3.0,78.6*,-2.6,66.2,19.1
O=C(c1ccc(CS(=O)c2ccccc2Cl)o1)N1CCOCC1 (stereo not drawn),-9.3,12.7,-2.5,-4.7,-20.1
Cc1noc(C)c1COc1cccc(C(=O)OCC(=O)N2CC(=O)Nc3ccccc32)c1,17.5,64.9*,-23.0,12.5,-4.9
Cc1ccc(-c2nnc(Nc3ccc(CC(N)=O)cc3)c3ccccc23)cc1S(N)(=O)=O,-10.0,-6.0,8.0,-8.9,19.3
CC(=O)Nc1ccc(NC(=O)C(=O)c2cn(CC(=O)N3CCCC3)c3ccccc23)cc1,11.4,-15.9,4.7,-20.0,-0.7
Cc1nn(CCO)c2nc(-c3cccs3)cc(C(F)(F)F)c12,9.3,4.1,-5.4,-24.8,160.7*
CC1(C)CC(N2CCN(c3ccccc3)CC2)=CC(=[N+]2CCCC2)C1,56.8,-3.0,6.7,86.4*,.
O=c1c(Cl)c(Cl)cnn1Cc1nnc(-c2ccccc2Br)o1,94.5*,-66.1,-106.6,77.6,97.8*
COc1ccc2cc3cc(C(=O)Nc4ccccc4N4CCN(C)CC4)oc3nc2c1,66.3*,-52.4,0.1,14.2,43.5
O=C1NC[C@H](CCCCN2CCN(Cc3ccccc3)C(=O)C2=O)N(CCc2ccc(O)cc2)C1=O,.,.,.,.,23.1
COc1cc2c(=O)n(CC3CCCO3)c(=O)n(CC(=O)Nc3cccc(Cl)c3)c2cc1OC (stereo not drawn),14.0,16.3,84.6*,6.7,.
Cc1nnc(N2CCCC(C(=O)Nc3cc(F)ccc3F)C2)c2nn(-c3ccccc3)c(C)c12 (stereo not drawn),?,17.9,54.8*,21.8,.
CCN1C(=O)CC(c2ccccc2)N(C2CCCC2)c2nc(Nc3ccc(C(=O)NC4CCN(C)CC4)cc3OC)ncc21 (stereo not drawn),87.4*,.,-13.8,66.2,.
CCOC1=C2CN(S(=O)(=O)c3ccc(C)cc3)[C@H](c3cccc4ccccc34)C[C@H]2C(C#N)(C#N)C(C#N)(C#N)C1,.,.,.,61.0,.
O=C(NCc1ccc(F)cc1F)[C@@H]1CCCN1C(=O)[C@@H]1CCCN1,.,.,.,.,79.7*
O=C(NC1CCCCC1)N1C[C@@H]2N[C@H](C1)C2c1ccc(-c2cccc(F)c2)cc1 (stereo partly drawn),.,.,.,.,62.6*!
Cc1ccccc1NC(=O)c1ccccc1NC(=O)Cc1cccc2ccccc12,13.7,11.6,3.2,30.6,-3.5
CO[C@H]1CN(C)C(=O)c2ccc(NC(=O)c3ccccc3)cc2OC[C@H](C)N(C(=O)C2CC2)C[C@H]1C,.,.,.,.,-23.4
N#C[C@@H]1[C@H](c2ccc(C#CC3CCCC3)cc2)[C@H](CO)N1C(=O)Nc1ccc(F)cc1,.,.,.,.,85.5*
C[C@H](O)C#Cc1ccc([C@@H]2[C@@H](CO)N3CCCCN(S(=O)(=O)c4ccccc4)C[C@H]23)cc1,.,.,.,.,76.0*
